From PubChem BioAssay
Dicer inh: inhibitors of human Dicer processing of pre-microRNA | Q9UPY3 | cat-ELCCA pre-miR-21 Dicer processing, chemiluminescence; active compounds read high | z-score at 25 µM | hit rate 6% among 47,000 | AID 1347074; in the data active = z-score above about 3, passing the limit was not always enough;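 note: plate controls were vehicle for no effect and no enzyme for full effect; higher signal means more uncleaved substrate so more Dicer inhibition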
Target sequence (Q9UPY3 whole entry, looked up): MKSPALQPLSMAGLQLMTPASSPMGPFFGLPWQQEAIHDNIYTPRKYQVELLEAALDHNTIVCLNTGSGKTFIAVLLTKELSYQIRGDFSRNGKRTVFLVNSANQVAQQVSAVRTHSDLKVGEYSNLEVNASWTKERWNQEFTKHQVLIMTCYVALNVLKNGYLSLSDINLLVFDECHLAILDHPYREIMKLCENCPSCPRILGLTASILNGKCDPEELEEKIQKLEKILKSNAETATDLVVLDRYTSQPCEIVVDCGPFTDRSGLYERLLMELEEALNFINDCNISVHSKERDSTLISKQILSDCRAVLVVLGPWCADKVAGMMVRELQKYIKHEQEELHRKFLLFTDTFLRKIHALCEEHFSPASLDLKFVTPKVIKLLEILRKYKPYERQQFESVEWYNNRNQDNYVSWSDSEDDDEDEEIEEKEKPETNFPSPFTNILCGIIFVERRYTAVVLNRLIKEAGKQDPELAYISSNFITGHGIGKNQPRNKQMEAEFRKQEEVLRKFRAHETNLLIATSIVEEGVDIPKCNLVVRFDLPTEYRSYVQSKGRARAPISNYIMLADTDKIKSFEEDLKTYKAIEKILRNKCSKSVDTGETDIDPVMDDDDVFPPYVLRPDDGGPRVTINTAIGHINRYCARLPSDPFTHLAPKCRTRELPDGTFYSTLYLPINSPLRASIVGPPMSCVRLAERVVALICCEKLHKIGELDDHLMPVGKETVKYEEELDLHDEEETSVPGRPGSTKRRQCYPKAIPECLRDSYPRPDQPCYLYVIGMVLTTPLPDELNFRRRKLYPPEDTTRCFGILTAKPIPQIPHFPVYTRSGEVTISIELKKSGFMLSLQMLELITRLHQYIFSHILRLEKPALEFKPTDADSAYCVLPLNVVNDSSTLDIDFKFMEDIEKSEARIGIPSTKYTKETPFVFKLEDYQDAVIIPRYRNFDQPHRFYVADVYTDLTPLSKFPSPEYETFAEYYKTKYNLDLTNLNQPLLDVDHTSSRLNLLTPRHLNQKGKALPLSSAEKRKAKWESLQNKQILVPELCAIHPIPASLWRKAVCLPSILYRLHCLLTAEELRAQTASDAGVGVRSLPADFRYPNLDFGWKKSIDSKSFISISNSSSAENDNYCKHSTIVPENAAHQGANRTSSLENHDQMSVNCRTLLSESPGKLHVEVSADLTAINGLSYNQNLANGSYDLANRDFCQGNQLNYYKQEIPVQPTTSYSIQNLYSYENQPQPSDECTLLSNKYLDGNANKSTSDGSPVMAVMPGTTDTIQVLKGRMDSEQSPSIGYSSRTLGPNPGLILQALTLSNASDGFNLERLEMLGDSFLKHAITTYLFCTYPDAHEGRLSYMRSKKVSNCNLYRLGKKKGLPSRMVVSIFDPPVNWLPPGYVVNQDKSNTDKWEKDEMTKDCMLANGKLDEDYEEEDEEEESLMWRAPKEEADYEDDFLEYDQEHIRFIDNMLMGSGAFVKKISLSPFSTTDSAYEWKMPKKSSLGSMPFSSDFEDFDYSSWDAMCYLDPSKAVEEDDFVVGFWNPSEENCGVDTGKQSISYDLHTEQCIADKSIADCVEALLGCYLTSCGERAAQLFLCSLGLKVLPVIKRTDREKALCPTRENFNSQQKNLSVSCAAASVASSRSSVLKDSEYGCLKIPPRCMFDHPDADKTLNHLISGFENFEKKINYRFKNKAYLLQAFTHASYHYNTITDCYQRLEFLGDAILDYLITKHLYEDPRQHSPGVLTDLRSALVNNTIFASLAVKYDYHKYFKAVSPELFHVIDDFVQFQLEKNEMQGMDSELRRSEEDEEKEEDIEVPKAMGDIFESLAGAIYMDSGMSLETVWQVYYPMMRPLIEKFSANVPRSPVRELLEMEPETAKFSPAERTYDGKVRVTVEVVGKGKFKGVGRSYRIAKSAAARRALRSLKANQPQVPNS
* = called active by the depositor. This is one part of a sample in which hits are shown more often than they occur.

SMILES	Dicer inh
O=c1[nH][nH]c(=S)n1-c1ccc(Cl)c(Cl)c1	0.41
CCOC(=O)/C(N=Nc1ccccc1Cl)=C(/O)CSc1nnc(C(F)(F)F)n1C	1.5
CS(=O)(=O)Nc1ccc2c(c1)OCCO2	-0.44
COC(=O)c1ccc(S(=O)(=O)NCCNc2cccc(C(F)(F)F)n2)n1C	-0.1
O=C(Cn1nnc(N2CCOCC2)n1)NNC(=S)Nc1ccc(F)cc1F	0.13
O=C(N[C@@H]1C[C@H]2CC[C@@H]1C2)c1ccc(C2SCC(=O)N2CCc2ccccc2)cc1 (stereo partly specified)	1.4
Cc1sc(NC2=NS(=O)(=O)c3ccccc32)nc1-c1ccc(Cl)cc1	3.6*
COc1cc(C2=N/C(=C/C=C/c3ccccc3)C(=O)O2)cc(OC)c1OC	2.1
CCOC(=O)CSc1nc2ccccc2[nH]1	-0.04
CCOc1ccc(C2CC(=O)Nc3nc(N)[nH]c(=O)c32)cc1 (stereo unspecified)	2.1
Cc1ccc(C(O)c2cccnc2)o1 (stereo unspecified)	1.7
O=C(O)CC(CC(=O)O)c1ccc(Cl)cc1	1.3
COc1ccc(/C=C/c2nn3c(Cc4ccc(OC)cc4)nnc3s2)cc1	4.7*
Cc1ccc(Cc2cn3cc(-c4ccccc4)nc3s2)cc1	-0.16
Cc1ccc(Cl)cc1NC(=S)NCCNc1nccc(C(F)(F)F)n1	-0.65
COc1ccc(-c2nnc(SCc3cccc4ccccc34)o2)c(OC)c1	227*
Cc1sc(-c2ccc(Cl)cc2)nc1CC(=O)O	0.5
Cc1sc2nc(SCC(=O)N3CCCCC3)[nH]c(=O)c2c1C	-0.76
Cn1c(-c2ccccc2O)[n+](C)c2ccccc21	-1.5
N#Cc1cccnc1NNC(=O)Nc1cccc2ccccc12	-5.8
O=C(NC1=NCCS1)c1cccs1	-1.1
COc1cccc(CN(C)C)c1O	-1.3
O=C1C(c2cc(Cl)cc(Cl)c2)=C(O)c2ccccc21	-0.75
CN(C(=O)Cn1nc(C(F)(F)F)c2c1CCCC2)c1ccccc1	3.8*
COc1ccccc1C1C(C(=O)OCC(C)C)=C(C)NC2=C1C(=O)CC(c1ccccc1)C2 (stereo unspecified)	5*
SMILES	Dicer inh
O=C(O)/C=C/C(=O)NCCNC(=O)Cc1ccc(O)cc1	-0.53
CCCc1cc(=O)[nH]c(/N=C(\N)Nc2cc(Cl)cc(Cl)c2)n1	1.7
CC(C)NC(=O)c1nn2c(c1Cl)NC(c1ccc(Br)cc1)CC2C(F)(F)F (stereo unspecified)	-0.28
Cn1c(=O)n(CCCOc2ccc(Cl)cc2)c2ccccc21	-0.48
COc1ccc(C2c3c(oc4ccccc4c3=O)C(=O)N2c2ccc(C)cn2)cc1OC (stereo unspecified)	1.6
Cc1ccc(-n2cccc2)c(NC(=O)c2c(-c3c(Cl)cccc3Cl)noc2C)c1	0.7
O=C(O)c1ccccc1SC(C(=O)O)c1ccccc1 (stereo unspecified)	0.18
C=C1c2ccccc2C(=O)N1c1ccc(F)cc1	0.58
CCOc1cccc(=O)c2c(C)n(CC(=O)c3ccccc3)c(C)c12	1.8
CCOC(=O)c1cc(-c2ccccc2)sc1NC(=O)Nc1ccc(C)cc1	-2.7
CCOC(=O)c1c(C)nsc1NN=C(C#N)C(=O)C(C)(C)C	0.5
Cc1ccc(C(=O)C2C(=O)c3ccccc3C2=O)cc1	0.21
COc1ccc(NC(=O)c2cc3n(n2)C(C(F)(F)F)CC(c2ccco2)N3)cc1 (stereo unspecified)	-1.3
COC(=O)c1sc(SC)c2c1CC(C)(C)C/C2=N\OC(=O)Nc1ccccc1	-0.4
Cc1c(Cc2ccccc2Cl)c(NCCCn2ccnc2)n2c(nc3ccccc32)c1C#N	-0.6
CCOc1ccc(C2C3=C(CC(C)(C)CC3=O)Nc3cc4c(cc32)OCO4)cc1 (stereo unspecified)	2.9
COC(=O)c1sc2cc(-c3ccc(F)cc3)sc2c1C	3.8*
COC(=O)c1sc2scc(C)c2c1C	-3.2
FC(F)(F)c1ccc(-c2csc(-c3ccc(C4SCCS4)cc3)n2)cc1	-1.2
CC12CN3CC(C)(CN(C1)C3c1ccc(F)cc1)C2 (stereo unspecified)	0.93
CCOC(=O)c1cnc(C(F)(F)F)nc1N/N=C\c1c(Cl)cccc1Cl	-0.27
Cn1c(=O)c2c(nc(NCCCn3ccnc3)n2Cc2ccc(F)cc2)n(C)c1=O	3.5*
S=c1[nH]nc2nc(-c3ccccc3)c(-c3ccccc3)nn12	-0.34
COc1ccc(COC(=O)C2=C(C)NC3=C(C(=O)CCC3)C2c2cc3c(cc2Cl)OCO3)cc1 (stereo unspecified)	4.2*
COc1ccc(/C=C/c2nn3c(Cc4ccccc4)nnc3s2)cc1	0.34
SMILES	Dicer inh
COc1ccc(C2CC(=O)C3=C(C2)Nc2ccccc2NC3c2ccccc2)cc1 (stereo unspecified)	3.5*
CCOC(=O)C(NC(=O)c1cccc(Cl)c1)(Nc1ccc(C)c(C)c1)C(F)(F)F (stereo unspecified)	2.3
COCCNC(=O)c1cc2sc3ccccc3c2s1	3.9*
O=C(NCc1ccc2c(c1)CCO2)C1=Cc2ccccc2OC1	-0.42
Cc1cc(C)nc(NS(=O)(=O)c2ccc(Nc3nc(-c4cccnc4)cs3)cc2)n1	-0.72
CN(C)C(=O)N1CCN(C(=O)c2ccco2)CC1	3.1*
Cc1ccc(-c2nc(N)sc2C)cc1Cl	-1.9
COc1ccc(C2/C(=C(\O)c3ccc(Cl)cc3)C(=O)C(=O)N2CCCn2ccnc2)cc1OC (stereo unspecified)	-1.6
CC(Oc1ccc(Oc2ccc(C(F)(F)F)cc2)cc1)C(=O)NNc1cnc2ccccc2n1 (stereo unspecified)	4.9
N#Cc1cnn(-c2ccccc2)c1NC(=O)CSc1nnc(-c2ccc(Cl)cc2)o1	-0.2
Cc1[nH]c2ccccc2c1C(=O)CSc1nnc(C)n1-c1ccccc1	2.8
CC12CCC3c4ccc(OCCCC#N)cc4CCC3C1CCC2=O (stereo unspecified)	-1.7
Cc1ccccc1NC(=O)C(C(F)(F)F)C(F)(F)F	1.6
Cc1cccc(C)c1N=Cc1c(O)[nH]c(=O)[nH]c1=O	-0.66
CCSCCOC(=O)C1=C(C)NC2=C(C(=O)CC(c3cccs3)C2)C1c1ccc(F)cc1 (stereo unspecified)	0.18
S=C(NCCc1ccccc1)Nc1cc(Cl)c(Cl)cc1Cl	4.7*
CC1=CC(C)C2(CO)COC(c3ccc(O)cc3)C1C2C (stereo unspecified)	3.9*
CCOC(=O)c1nn(-c2ccc(OC)cc2)c(=O)c2c(NC(C)=O)scc12	-1.5
O=C(O)/C=C/C(=O)Nc1ccc(C2CCCCC2)cc1	1.4
N#Cc1nc(COc2cccc(Cl)c2)oc1N1CCCCC1	3.9*
O=C1CC(c2ccco2)CC2=C1C(c1ccccc1O)n1c(nc3ccccc31)N2 (stereo unspecified)	-0.79
COc1ccc(C2C(C(=O)c3ccco3)=C(O)C(=O)N2c2nnc(C)s2)cc1OC (stereo unspecified)	0.56
O=C(NC1CCCC1)c1nn2c(c1Cl)NC(c1ccccc1)CC2C(F)(F)F (stereo unspecified)	-0.2
Cc1occc1-c1nnc(SCC(=O)O)o1	3.4*
Cc1ccc(N=C(C#N)C2=C(O)c3ccccc3C2=O)cc1F	-0.88
SMILES	Dicer inh
CC(C)OC(=O)Nc1ccc(Cl)c(Cl)c1	-0.65
N#Cc1cn(-c2ccc(Cl)cc2)c(=O)n(Cc2c(Cl)cccc2Cl)c1=O	-0.02
CCOc1ccccc1N1C(=O)C2C3c4ccccc4C(C(=O)O)(c4ccccc43)C2C1=O (stereo unspecified)	1.4
O=c1ccc2c(-c3ccccc3)c3ccc(O)cc3oc-2c1	3.1*
CCn1c(SCCOc2ccc(OC)cc2)nc2ccccc21	-1.9
Cc1cccnc1Nc1nc(-c2ccccn2)cs1	-3.3
